From PubChem BioAssay (NCI)
Several values for one entry are separate records, joined by “and”; a condition that tells them apart may be missing. Equal values may be shown once. About 83,000 compounds went through this panel and 20% of them were active in at least one assay; those are over-represented in the sample as a whole.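 Step 1: grow cells in 96-well plates. Step 2: add test compound at a single concentration. Step 3: incubate 48 h. Step 4: record percent growth.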 Values without a mark were called inactive. Activity calls are given as the source filed them.

These compounds were tested on SNB-19 CNS (assay: NCI-60 one-dose screen, 48 h (100 = growth as untreated, 0 = no growth, -100 = all killed)). Conditions: 10 µM.
Protocol: Growth inhibition of the SNB-19 human tumor cell line is measured as a screen for anti-cancer activity. Cells are grown in 96 well plates and exposed to the test compound for 48 hours. Compounds are tested at a single concentration, which is 10^-5 M for most compounds. The reported endpoint is percent growth (GI% or GIPRCNT), where numbers from 0 - 100% represent growth inhibition, and numbers from -100% - 0 represent cell death. For example, a value of 40 represents 60% growth inhibition. A value of 0 means no net growth occurred over the course of the experiment. A value of -40 indicates 40% of cells at the beginning of the experiment died by the end of the experiment. A value of -100 means all cells are dead at the end of the experiment.
NCI-60 Human Tumor Cell Lines Screen was performed using the standard one-dose NCI protocol, which is described in more detail at https://dtp.cancer.gov/discovery_development/nci-60/default.htm.
Compounds with GIPRCNT values below 10 were considered active. Activity score was based on GIPRCNT using the following formula: […]
Score is 0 for GIPRCNT values of 100 or above, 50 for GIPRCNT values of 0, and 100 for GIPRCNT values of -100.

Row | Structure (SMILES) | growth [%]
1 | CC#C[C@]1(O)CC[C@H]2[C@@H]3CCC4=CC(=O)CCC4=C3[C@@H](c3ccc4c(c3)OCO4)C[C@@]21C | 75.8
2 | CCc1ccccc1-n1c(N)c(C#N)c(-c2ccc(OC)c(OC)c2)c(C#N)c1=O | 104
3 | Cc1[nH]c(-c2nc3ccccc3[nH]2)c(C)c1C(=O)NC(C)C1CCCCC1 (stereo not given) | 86.6
4 | O=C(O)c1sccc1O | 82.1

Same assay, conditions: 10 µM unless noted

Row | Structure (SMILES) | growth
5 | CN1CCN(c2ccc3nc(-c4c(N)c5c(F)cccc5[nH]c4=O)[nH]c3c2)CC1 | 53.9% and 61.5%
6 | Cn1c(=O)c2[nH]c(CCCCCCCCc3nc4ccccc4[nH]3)nc2n(C)c1=O | 66.9% and 65.4%
7 | Cc1cccc(/C=C\C(=O)c2ccc(Cl)cc2)c1 | 91.6% and 101%
8 | CC1CCCc2sc3nc(NNC(=O)c4cnccn4)n(-c4ccccc4)c(=O)c3c21 (stereo not given) | 25.8% and 21.6%
9 | O=[N+]([O-])c1ccc2nc3c4ccccc4c4ccccc4c3nc2c1 | 89.2%
10 | CC(C)(O)Cn1cc(-c2ccc3nc(OC4CC4)ccc3c2)c2c(N)ncnc21 | 74.8% and 64.3%
11 | S=C1SCN(Cc2ccccc2)CN1Cc1ccccc1 | 96.4%
12 | OCc1ccccn1 | 109%
13 | N=C1N=C(N)CS1 | 104%
14 | O=C(/C=C\c1ccnc2ccccc12)c1ccc([N+](=O)[O-])cc1 | 90% and 86.4%
15 | C[N+](C)(C)CN1C(=O)c2ccccc2C1=O | 98.5%
16 | CCOc1ccc2nc3cc(N)ccc3c(N)c2c1 | 10.5%
17 | NC(=O)NO | 105% and 69.6%
18 | COc1ccc(S(=O)(=O)N2CCOCC2)cc1NC(=O)c1[nH]c(C)c2c1CCCCC2=O | 98.7% and 64.1%
19 | Cn1c(=O)n(-c2ccc(C(C)(C)C#N)cc2)c2c3cc(-c4cnc5ccccc5c4)ccc3ncc21 | 14.9% and 14.7%
20 | CC1=C(/C=C/C(C)=C/C=C/C(C)=C/C=N/NC(=S)NC(=S)N/N=C/C=C(C)/C=C/C=C(C)/C=C/C2=C(C)CCCC2(C)C)C(C)(C)CCC1 | 36.2% and 16.3%

Row | Structure (SMILES) | growth
21 | CC(=O)Nc1ccc2cc3ccc(NC(C)=O)cc3nc2c1 | 79.2% and 73.4%
22 | Oc1ccc(/C=C/c2ccccc2)cc1 | 84.1% and 91.2%
23 | CC1=C(/C=C/C(C)=C/C=C/C(C)=C/C(=O)O)C(C)(C)CCC1 | 86.1% and 97.4% and 90.3%
24 | O=[N+]([O-])c1ccccc1/C=N\Nc1ccccc1 | 96.2% and 102%
25 | O=[N+]([O-])c1ccccc1N(S(=O)(=O)c1ccccc1)S(=O)(=O)c1ccccc1 | 107% and 98.6%
26 | CC(O)Cn1cnc2c1c(=O)n(C)c(=O)n2C (stereo not given) | 104%
27 | O=C(Nc1ccc([N+](=O)[O-])cc1Cl)c1cc(Cl)ccc1O | 13.2% and 21%
28 | CC1=C(/C=C/C(C)=C/C=C/C(C)=C/C(=O)Nc2ccc(O)cc2)C(C)(C)CCC1 | 80.2%
29 | COc1ccc(/C(C#N)=C/c2ccccn2)cc1 | 97.9% and 106%
30 | c1ccc2cc(C[n+]3ccn(Cc4ccc5ccccc5n4)c3)ccc2c1 | 13.3% and 19.7%
31 | Clc1ccc(NC(Nc2ccc(Cl)cc2)C(Cl)(Cl)Cl)cc1 | 104% and 112%
32 | CCOc1ccc2c(S(=O)(=O)O)cccc2c1[N+](=O)[O-] | 108% and 112%
33 | O=C(Nc1ccc(Br)cc1)c1cc(Br)ccc1O | 22.1% and 23.1%
34 | O=[N+]([O-])c1ccc(/C=N\NC(=S)Nc2ccc(F)cc2)cc1 | 103% and 93.5%
35 | CCNC(=O)Nc1ccc(-c2nc3c(c(N4CCOC[C@@H]4C)n2)CCN(C2COC2)C3)cc1 | 59.2% and 15.7%
36 | CNc1cc(-c2cccc(OC(F)(F)F)c2)nc2ccc(N3CCCC3)cc12 | 18.7% and 12.2% and 16.2%

Same assay, conditions: 100 µM

Row | Structure (SMILES) | growth
37 | CC#C[C@]1(O)CC[C@H]2[C@@H]3CCC4=CC(=O)CCC4=C3[C@@H](c3ccc4c(c3)OCO4)C[C@@]21C | 4.26% (active)
38 | CCc1ccccc1-n1c(N)c(C#N)c(-c2ccc(OC)c(OC)c2)c(C#N)c1=O | 10.5%
39 | Cc1[nH]c(-c2nc3ccccc3[nH]2)c(C)c1C(=O)NC(C)C1CCCCC1 (stereo not given) | -94.7% (active)
40 | O=C(O)c1sccc1O | 34.8%
